Test results: PubChem BioAssay
The source made the active and inactive calls. Unless noted, how the calls were made is not given here.

Key:
[1] = resazurin metabolic signal in HepG2 cells – cell-based, resazurin fluorescence, 24 h, PK04 Diversity Set, profiling panel (AID 1172); conditions: HepG2 viability, higher = more signal
[2] = budding yeast growth changes without added modifier – OD600, strain BY4716, 24 h, basal condition, primary screen (AID 1173); conditions: S. cerevisiae BY4716 growth, OD600, 24 h; higher = more signal, called active from +8 up or from −8 down
[3] = viability profiling in MM1S myeloma cells – cell-based, resazurin fluorescence, basal, 24 h, PK04 Diversity Set, profiling panel (AID 1174); conditions: higher = more signal, called active from +8 up or from −8 down;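 further: MM1S multiple myeloma cell line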
[4] = target: Dihydroorotate dehydrogenase (quinone), mitochondrial (Plasmodium falciparum (isolate 3D7)) (UniProt Q08210); assay: inhibition of P. falciparum DHODH – biochemical, C-terminal His tag, absorbance 600 nm, primary screen (AID 1175); conditions: PfDHODH enzyme, DCIP absorbance 600 nm; higher = more signal, called active from +8 up or from −8 down;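 further: recombinant parasite enzyme with a five histidine tag at its C terminus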
[5] = inhibition of PAO1 biofilm formation – strain PAO1, LB-PBS medium, absorbance 600 nm, primary screen (AID 1176); conditions: P. aeruginosa PAO1 growth/biofilm, A600, 12 h; higher = more signal
[6] = growth modulation of vineyard yeast isolate – strain RM11-1a, OD600, basal, 24 h, primary screen (AID 1177);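 further: cultures grown under basal conditions with no added stressor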; conditions: S. cerevisiae RM11-1a growth, OD600, 24 h; higher = more signal, called active from +8 up or from −8 down
[7] = growth of efflux-deficient E. coli DRC39 – strain DRC39, OD650, 24 h, E. coli filamentation inducers, primary screen (AID 1178);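 further: growth measured as culture turbidity by optical density at 650 nm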; conditions: E. coli DRC39 acrAB, higher = more signal, called active from +8 up or from −8 down
[8] = growth of efflux-deficient E. coli DRC39 – strain DRC39, OD650, 48 h, E. coli filamentation inducers, primary screen (AID 1179);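 further: screen aims at cell division blockers that make cells filament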; conditions: E. coli DRC39 delta-acrAB growth, higher = more signal, called active from +8 up or from −8 down
[9] = viability profiling in RPMI8226 myeloma cells – cell-based, resazurin fluorescence, basal, 24 h, PK04 Diversity Set, profiling panel (AID 1180); conditions: higher = more signal;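 further: RPMI8826 multiple myeloma cell line at 5000 cells per well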
[10] = target: E3 ubiquitin-protein ligase XIAP (Homo sapiens) (UniProt P98170); assay: small molecules binding XIAP protein – biophysical, small-molecule microarray, fluorescence 635 nm, primary screen (AID 1181); conditions: higher = more signal;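 further: score merges 667 nm emission and signal to noise over triplicate slides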
[11] = tested on: XIP peptide (Xip251-270) binding; assay: XIP fragment 251-270 binding compounds – biochemical, small-molecule microarray, fluorescence 635/667 nm, 0.1 µg/mL protein, primary screen (AID 1182); conditions: fluorescent protein binding, 635 nm, higher = more signal, called active from +8 up or from −8 down
[12] = tested on: XIP peptide (Xip251-270); assay: compounds binding XIP fragment 251-270 – biochemical, small-molecule microarray, fluorescence 635/667 nm, 0.5 µg/mL protein, primary screen (AID 1183); conditions: fluorescence 635 nm, higher = more signal
[13] = blood-stage malaria parasite viability loss – strain 3D7, DAPI fluorescence, 100 nL, primary screen (AID 1184);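 further: parasites grown inside human red blood cells in medium with human serum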; conditions: P. falciparum 3D7 growth, 3 d, higher = more signal
[14] = target: Homeobox protein Hox-A13 (Mus musculus) (UniProt Q62424); assay: disruptors of Hoxa13 oligonucleotide interaction – biochemical, fluorescence polarization, labeled oligonucleotide, primary screen (AID 1185); conditions: Hoxa13:DNA binding, 15 min, higher = more signal, called active from +8 up or from −8 down
Homeobox protein Hox-A13 (Mus musculus), sequence (Q62424 whole entry, looked up): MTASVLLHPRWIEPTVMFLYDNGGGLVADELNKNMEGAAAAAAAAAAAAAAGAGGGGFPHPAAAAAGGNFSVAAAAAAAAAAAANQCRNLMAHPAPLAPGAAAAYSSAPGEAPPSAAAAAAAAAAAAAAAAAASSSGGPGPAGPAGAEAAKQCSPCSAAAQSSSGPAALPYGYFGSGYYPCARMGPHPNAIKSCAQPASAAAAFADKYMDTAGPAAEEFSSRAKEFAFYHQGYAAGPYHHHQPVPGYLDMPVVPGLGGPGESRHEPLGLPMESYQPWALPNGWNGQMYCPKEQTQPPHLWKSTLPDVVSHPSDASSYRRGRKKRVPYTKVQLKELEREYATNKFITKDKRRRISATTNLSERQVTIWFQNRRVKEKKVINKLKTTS

E3 ubiquitin-protein ligase XIAP (Homo sapiens), sequence (P98170 whole entry, looked up, the tested form may be a part): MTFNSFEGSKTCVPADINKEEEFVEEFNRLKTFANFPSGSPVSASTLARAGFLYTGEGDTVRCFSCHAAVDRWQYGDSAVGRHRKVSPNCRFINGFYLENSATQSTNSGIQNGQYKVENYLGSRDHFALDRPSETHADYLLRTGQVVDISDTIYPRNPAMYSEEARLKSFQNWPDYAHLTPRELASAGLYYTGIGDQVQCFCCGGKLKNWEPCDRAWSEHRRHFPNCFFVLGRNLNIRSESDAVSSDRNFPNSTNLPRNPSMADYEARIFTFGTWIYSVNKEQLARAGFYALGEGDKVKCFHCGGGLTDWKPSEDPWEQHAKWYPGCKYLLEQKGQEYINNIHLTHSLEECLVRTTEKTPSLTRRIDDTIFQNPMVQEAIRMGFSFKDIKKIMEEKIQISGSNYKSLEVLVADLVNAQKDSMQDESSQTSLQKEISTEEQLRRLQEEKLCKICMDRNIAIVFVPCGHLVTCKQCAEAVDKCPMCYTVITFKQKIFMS
Dihydroorotate dehydrogenase (quinone), mitochondrial (Plasmodium falciparum (isolate 3D7)), sequence (Q08210 whole entry, looked up): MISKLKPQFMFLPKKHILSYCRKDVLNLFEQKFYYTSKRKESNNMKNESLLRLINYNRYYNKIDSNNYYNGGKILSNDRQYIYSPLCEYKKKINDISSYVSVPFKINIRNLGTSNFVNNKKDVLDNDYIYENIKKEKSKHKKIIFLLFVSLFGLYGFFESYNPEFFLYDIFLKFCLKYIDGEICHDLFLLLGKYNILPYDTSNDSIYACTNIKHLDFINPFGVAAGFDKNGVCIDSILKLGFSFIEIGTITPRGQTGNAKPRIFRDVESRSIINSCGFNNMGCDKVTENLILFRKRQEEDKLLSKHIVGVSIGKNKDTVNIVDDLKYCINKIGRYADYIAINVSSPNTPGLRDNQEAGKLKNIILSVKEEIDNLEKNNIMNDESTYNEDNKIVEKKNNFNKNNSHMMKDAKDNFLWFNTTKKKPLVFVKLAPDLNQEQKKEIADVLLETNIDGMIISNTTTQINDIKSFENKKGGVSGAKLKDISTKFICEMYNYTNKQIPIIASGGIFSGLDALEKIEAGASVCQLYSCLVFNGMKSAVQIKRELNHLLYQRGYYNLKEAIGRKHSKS

Row | SMILES | z-score [1] | z-score [2] | z-score [3] | composite z-score [4] | z-score [5] | z-score [6] | z-score [7] | z-score [8] | z-score [9] | composite z-score [10] | composite z-score [11] | composite z-score [12] | z-score [13] | z-score [14]
1 | CCOC(=O)[C@H](Cc1ccccc1)NC(=O)CCC1CC(OC(=O)NCc2ccc3c(c2)OCO3)CC2(CCCC(COC(=O)NCC(c3ccccc3)c3ccccc3)O2)O1 (stereo partly drawn) | 0.56 | -1.14 (inactive) | 0.328 (inactive) | -0.219 (inactive) | 0.405 (inactive) | 0.445 (inactive) | 0.816 (inactive) | 0.381 (inactive) | 0.909 | -0.0351 | 0.48 (inactive) | 0.308 | -0.909 | -3.45 (inactive)
2 | CC(C)CON=C1C[C@@H](O)[C@@H](O)[C@@H]2[C@@H]3C(=O)N(C[C@@H]4CCCO4)C(=O)[C@@H]3CC[C@H]12 | 0.511 | -0.138 (inactive) | -0.594 (inactive) | -0.849 (inactive) | 0.884 (inactive) | -0.776 (inactive) | -0.353 (inactive) | 0.0723 (inactive) | 0.139 | -0.174 | -0.125 (inactive) | 0.0241 | -0.421 | -1.58 (inactive)
3 | CO[C@@H]1COC(=O)[C@@H]2CCCN2C(=O)[C@@H](C)COC(=O)[C@H](COCc2ccccc2)NC(=O)CC=C[C@H]1C | -0.327 | 0.185 (inactive) | -0.722 (inactive) | -0.241 (inactive) | -0.455 (inactive) | 0.549 (inactive) | -0.489 (inactive) | -1.98 (inactive) | -0.228 | -0.153 | -0.33 (inactive) | 0.0728 | -0.67 | -0.767 (inactive)
4 | COC(=O)[C@H](C)NC(=O)CCC1CC(OC(=O)NCc2cccc3ccccc23)CC2(CCCC(COC(=O)NCCc3ccc(Cl)cc3)O2)O1 (stereo partly drawn) | 0.788 | -0.0765 (inactive) | 0.319 (inactive) | -0.473 (inactive) | -0.61 (inactive) | -0.425 (inactive) | -0.0798 (inactive) | 0.687 (inactive) | 0.413 | -0.0718 | -0.0057 (inactive) | 0.204 | -1.79 | -1.77 (inactive)
5 | Cn1c(=O)n2n(c1=O)[C@H]1[C@H](O)[C@@H]3O[C@@H]3C(=NOC[C@@H](O)COCc3ccco3)[C@H]1CC2 | -0.31 | -0.419 (inactive) | -0.877 (inactive) | 0.0599 (inactive) | 0.823 (inactive) | -0.17 (inactive) | -0.157 (inactive) | 0.317 (inactive) | -0.378 | -0.0382 | 3.04 (inactive) | 0.265 | 0.192 | 0.445 (inactive)
6 | CCc1cc2c(nc1CC)CCN(CCC(C)=NO[C@@H](C)c1cc(-c3c(C)cc(C)cc3C)no1)C2 | -0.0169 | -2.75 (inactive) | -0.433 (inactive) | -0.0406 (inactive) | 0.903 (inactive) | 0.526 (inactive) | 0.416 (inactive) | 0.566 (inactive) | 0.374 | 0.19 | -0.712 (inactive) | 0.325 | 0.319 | -2.85 (inactive)
7 | O=C(NN=C1C[C@@H](O)[C@@H](O)[C@@H]2[C@@H]3C(=O)N(c4cccc(Oc5ccccc5)c4)C(=O)[C@@H]3CC[C@H]12)OCc1ccccc1 | 0.615 | -0.841 (inactive) | -0.0525 (inactive) | 0.294 (inactive) | -0.708 (inactive) | -0.474 (inactive) | 0.578 (inactive) | 0.514 (inactive) | 0.49 | -0.141 | -0.132 (inactive) | 0.0323 | -1.43 | -3.8 (inactive)
8 | COc1cccc([C@H]2Oc3ccc(OC)cc3C(=NOC(C)CN3CCCc4nc(C)c(C)cc43)[C@@H]2O)c1 (stereo partly drawn) | -0.948 | -0.872 (inactive) | -0.944 (inactive) | 0.956 (inactive) | -0.136 (inactive) | -0.168 (inactive) | -0.0128 (inactive) | -0.565 (inactive) | -0.948 | 0.271 | 0.22 (inactive) | -0.452 | -1.06 | -8.09 (active)
9 | COc1ccc(-c2ccc3c(n2)CCCN3CC(O)CN2CCCc3nc(C)c(C)cc32)cc1 (stereo not drawn) | -0.671 | -1.75 (inactive) | -0.559 (inactive) | 1.18 (inactive) | 0.274 (inactive) | -0.256 (inactive) | 0.975 (inactive) | 0.65 (inactive) | -0.836 | 1.15 | 2.32 (inactive) | 0.79 | 0.618 | -9.12 (active)
10 | O=C1[C@H]2[C@H]3[C@H](O)[C@H](O)CC(=NOCc4ccccc4)[C@H]3CC[C@H]2C(=O)N1c1ccc(F)cc1F | 1.15 | -1.51 (inactive) | -0.254 (inactive) | -0.738 (inactive) | 0.328 (inactive) | -0.645 (inactive) | 0.586 (inactive) | 0.535 (inactive) | 1.28 | 0.104 | -0.0939 (inactive) | 0.159 | -1.08 | 1.02 (inactive)
11 | CC(C)(C)N1C(=O)[C@H]2[C@H]3[C@H](O)[C@H](O)CC(=NOCc4ccccc4)[C@@H]3CC[C@H]2C1=O | -1.74 | -0.245 (inactive) | -0.637 (inactive) | -1.36 (inactive) | 0.246 (inactive) | -2.23 (inactive) | -0.474 (inactive) | -0.0278 (inactive) | -1.34 | -0.0735 | 0.691 (inactive) | 0.779 | 0.281 | 1.12 (inactive)
12 | CC(CCN1CCc2nc(-c3ccccc3)c(-c3ccccc3)cc2C1)=NO[C@@H](C)c1cn([C@H](CO)Cc2ccccc2)nn1 | -1.41 | -3.25 (inactive) | -0.996 (inactive) | -1.81 (inactive) | -0.23 (inactive) | -2.23 (inactive) | -0.249 (inactive) | -0.147 (inactive) | -0.914 | -0.376 | -0.416 (inactive) | -0.346 | -0.17 | -4.81 (inactive)
13 | CC(C)[C@H](NC(=O)OC(C)(C)C)[C@@H](O)CC(=O)OC(C)(C)C | -0.811 | -0.448 (inactive) | 0.351 (inactive) | 0.0945 (inactive) | -0.506 (inactive) | 0.259 (inactive) | -1.69 (inactive) | -0.998 (inactive) | 0.496 | -0.102 | -0.182 (inactive) | -0.4 | -1.75 | -0.799 (inactive)
14 | COc1ccc(O[C@H]2C=C[C@@H](c3ccccc3)O[C@@H]2CON=C[C@@H](C)[C@H](OCc2ccccc2)C(C)C)cc1 | -0.821 | 0.742 (inactive) | -1.69 (inactive) | -0.896 (inactive) | -0.348 (inactive) | 0.443 (inactive) | 0.335 (inactive) | 1.01 (inactive) | -0.854 | 0.144 | 0.0702 (inactive) | -0.126 | -0.118 | -0.538 (inactive)
15 | C=CC[C@@H]1C=C[C@H](ON=C2c3cc(OC)ccc3O[C@H](c3cccc(OC)c3)[C@H]2O)[C@@H](CO)O1 | -1.38 | -0.903 (inactive) | -1.15 (inactive) | -0.726 (inactive) | 0.113 (inactive) | -0.7 (inactive) | 0.57 (inactive) | 0.741 (inactive) | -1.37 | -0.0834 | 0.0897 (inactive) | -0.479 | 0.888 | -5.69 (inactive)
16 | CCOC(=O)CCN1C(=O)[C@H]2[C@H]3[C@H](O)C=CC(=O)[C@@H]3CC[C@H]2C1=O | -0.0089 | 0.454 (inactive) | 0.606 (inactive) | 0.231 (inactive) | 0.0942 (inactive) | 0.713 (inactive) | 0.446 (inactive) | -0.689 (inactive) | 0.353 | 0.0356 | 0.58 (inactive) | 0.0156 | -0.0439 | -0.525 (inactive)
17 | COc1cccc([C@H]2Oc3ccc(OC)cc3C(=NO[C@H](C)c3cn([C@@H]4COC[C@H]4O)nn3)[C@@H]2O)c1 | -0.859 | -0.117 (inactive) | 0.0029 (inactive) | -2.1 (inactive) | -0.409 (inactive) | -0.761 (inactive) | -0.537 (inactive) | -2.22 (inactive) | -0.238 | 0.0264 | 0.0524 (inactive) | -0.561 | -0.866 | -2.61 (inactive)
